# Measurements from PubChem BioAssay (NCATS).
# Inconclusive results are not listed. Active and inactive are the calls of the source. Unless noted, calls come from the whole dose curve; as a rule, active = well fitted inhibition curve with a large enough effect; inconclusive = small, poorly fitted or top-dose-only effect; inactive = flat fitted curve, though single readings scatter.
# Key:
# [1] = qHTS drug screen for cell cycle checkpoint inhibitors in PARPi-resistant BRCA-mutant ovarian cancer cell lines. (AID 1963452; calls by dose curve); conditions: PEO1/OlaR viability, CellTiter-Glo luminescence, 96 h; for Z-AUC: stronger effect = lower value
# Procedure, shortened: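 PEO1, PEO4 and PEO1/OlaR ovarian cancer cells, 600 per well, exposed 96 h at 37C to a dilution series. Viability read by CellTiter-Glo luminescence, normalized to DMSO and empty wells; activity summarized as Z-AUC.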
# [2] = qHTS for identification of novel therapeutic agents for treatment of microphthalmiaassociated transcription factor (MiT) renal cell carcinoma (RCC) (AID 1963991; calls by dose curve); conditions: CellTiter-Glo, 48 h; for z-score: stronger effect = lower value; for Potency: active = Z-AUC below -0.8 in all three lines
# Procedure, shortened: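 Three TFE3-fusion RCC lines (UOK109, UOK124, UOK145), 500 cells/well in complete medium, were treated with MIPE 4.0 compounds for 48 hours at 37 C. Viability was by CellTiter-Glo luminescence, normalized to DMSO (100%) and empty wells (0%); curves fitted over 11 concentrations.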
# [3] = qHTS profiling for inhibitors of Plasmodium falciparum proliferation (AID 504749); note: nearly all actives have a fitted effect of over 60% in size;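 for activity, negative = inhibition: 0% = DMSO vehicle and full inhibition = artemisinin control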; conditions: P. falciparum in erythrocytes, SYBR Green DNA, 72 h
# Procedure, shortened: (§1)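 Readout was DNA-dye fluorescence from lysed cultures, ex 485/em 535 nm. Parasitized red cells had grown 72 h with compound; data scaled between 0.29 uM artemisinin and DMSO wells and corrected using vehicle-only plates.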
# 3D7 = assay: as above; conditions: P. falciparum in erythrocytes, SYBR Green DNA, 72 h; series mostly up to 28.7 µM
# Procedure, shortened: as §1
# 7G8 = assay: as above; conditions: P. falciparum in erythrocytes, SYBR Green DNA, 72 h; series mostly up to 28.7 µM
# Procedure, shortened: as §1
# AA1029 = assay: as above; conditions: P. falciparum in erythrocytes, SYBR Green DNA, 72 h; series mostly up to 28.7 µM
# Procedure, shortened: as §1
# ATS189 = assay: as above; conditions: P. falciparum in erythrocytes, SYBR Green DNA, 72 h; series mostly up to 28.7 µM
# Procedure, shortened: as §1
# ATS95 = assay: as above; conditions: P. falciparum in erythrocytes, SYBR Green DNA, 72 h; series mostly up to 28.7 µM
# Procedure, shortened: as §1
# C2A = assay: as above; conditions: P. falciparum in erythrocytes, SYBR Green DNA, 72 h; series mostly up to 28.7 µM
# Procedure, shortened: as §1
# CP185 = assay: as above; conditions: P. falciparum in erythrocytes, SYBR Green DNA, 72 h; series mostly up to 28.7 µM
# Procedure, shortened: as §1
# CP191 = assay: as above; conditions: P. falciparum in erythrocytes, SYBR Green DNA, 72 h; series mostly up to 28.7 µM
# Procedure, shortened: as §1
# CP194 = assay: as above; conditions: P. falciparum in erythrocytes, SYBR Green DNA, 72 h; series mostly up to 28.7 µM
# Procedure, shortened: as §1
# CP201 = assay: as above; conditions: P. falciparum in erythrocytes, SYBR Green DNA, 72 h; series mostly up to 28.7 µM
# Procedure, shortened: as §1
# CP211 = assay: as above; conditions: P. falciparum in erythrocytes, SYBR Green DNA, 72 h; series mostly up to 28.7 µM
# Procedure, shortened: as §1
# CP217 = assay: as above; conditions: P. falciparum in erythrocytes, SYBR Green DNA, 72 h; series mostly up to 28.7 µM
# Procedure, shortened: as §1
# CP237 = assay: as above; conditions: P. falciparum in erythrocytes, SYBR Green DNA, 72 h; series mostly up to 28.7 µM
# Procedure, shortened: as §1
# AS120 = assay: as above; conditions: P. falciparum in erythrocytes, SYBR Green DNA, 72 h; series mostly up to 28.7 µM
# Procedure, shortened: as §1
# CP215 = assay: as above; conditions: P. falciparum in erythrocytes, SYBR Green DNA, 72 h; series mostly up to 28.7 µM
# Procedure, shortened: as §1
# CP192 = assay: as above; conditions: P. falciparum in erythrocytes, SYBR Green DNA, 72 h; series mostly up to 28.7 µM
# Procedure, shortened: as §1
# [4] = measured here: PEO1 parental Z-AUC
# [5] = TFE3-RCC UOK109 viability, measured here: UOK109 Z-AUC
# [6] = TFE3-RCC viability, measured here: UOK124 Z-AUC
# [7] = TFE3-RCC viability, measured here: UOK145 Z-AUC
# Potency is the fitted concentration of half-maximal effect.
smiles,measurement,setting,value
CS(=O)(=O)c1ccc(C2=C(c3ccccc3)C(=O)OC2)cc1,Z-AUC,[1],0.327 (inactive)
same,Z-AUC,[1]; [4],0.543
same,Z-AUC,[1]; measured here: PEO4 Z-AUC,0.0438
same,z-score,[2]; [5],0.605
same,z-score,[2]; [6],0.766
same,z-score,[2]; [7],0.708
same,"activity, negative = inhibition","[3]; at 28.7 µM (top of the series), parasite line A",0.606% (inactive)
same,"activity, negative = inhibition","[3]; at 28.7 µM (top of the series), parasite line B",18.5% (inactive)
same,Potency,3D7,inactive
same,Potency,7G8,inactive
same,Potency,AA1029,inactive
same,Potency,ATS189,inactive
same,Potency,ATS95,inactive
same,Potency,C2A,inactive
same,outcome,CP185,inactive
same,outcome,CP191,inactive
same,Potency,CP194,inactive
same,Potency,CP201,inactive
same,Potency,CP211,inactive
same,Potency,CP217,inactive
same,Potency,CP237,inactive
CC(C)C[C@@H](N)[C@H](O)C(=O)N[C@H](C(=O)N[C@H](C(=O)N[C@@H](CC(=O)O)C(=O)O)C(C)C)C(C)C,Z-AUC,[1],-0.687 (inactive)
same,Z-AUC,[1]; [4],-0.6
same,Z-AUC,[1]; measured here: PEO4 Z-AUC,-0.277
same,z-score,[2]; [5],0.245
same,z-score,[2]; [6],0.596
same,z-score,[2]; [7],-0.2
CN1C(=O)C(Cc2c[nH]c3ccccc23)NC1=S (stereo not drawn),Z-AUC,[1],-0.877 (inactive)
same,Z-AUC,[1]; [4],-0.326
same,Z-AUC,[1]; measured here: PEO4 Z-AUC,-0.823
same,z-score,[2]; [5],0.322
same,z-score,[2]; [6],0.546
same,z-score,[2]; [7],0.284
O=C1NC(=O)C(c2cnc3ccccn23)=C1c1cn2c3c(cccc13)CN(C(=O)N1CCOCC1)CC2,Z-AUC,[1],-1.3 (inactive)
same,Z-AUC,[1]; [4],-1.91
same,Z-AUC,[1]; measured here: PEO4 Z-AUC,-0.9
same,Potency,[2]; TFE3-RCC UOK109 viability,4.18 µM (active)
same,z-score,[2]; [5],-1.6
same,z-score,[2]; [6],-1.78
same,z-score,[2]; [7],-1.46
Clc1ccc(COC(Cn2ccnc2)c2ccc(Cl)cc2Cl)c(Cl)c1 (stereo not drawn),Z-AUC,[1],-0.245 (inactive)
same,Z-AUC,[1]; [4],0.118
same,Z-AUC,[1]; measured here: PEO4 Z-AUC,-0.196
same,Potency,[3]; parasite line B,2.82 µM (active)
same,Potency,7G8,0.708 µM (active)
same,Potency,AA1029,4.47 µM (active)
same,Potency,AS120,2 µM (active)
same,Potency,ATS95,3.98 µM (active)
same,Potency,CP215,5.73 µM (active)
same,Potency,CP217,3.16 µM (active)
same,Potency,CP237,3.55 µM (active)
NS(=O)(=O)c1cc(Cl)c(Cl)c(S(N)(=O)=O)c1,Z-AUC,[1],0.54 (inactive)
same,Z-AUC,[1]; [4],0.261
same,Z-AUC,[1]; measured here: PEO4 Z-AUC,0.359
same,z-score,[2]; [5],0.846
same,z-score,[2]; [6],0.351
same,z-score,[2]; [7],1.23
same,"activity, negative = inhibition","[3]; at 12.8 µM (top of the series), parasite line A",1.59% (inactive)
same,"activity, negative = inhibition","[3]; at 12.8 µM (top of the series), parasite line B",6.65% (inactive)
same,Potency,3D7,inactive
same,Potency,AA1029,inactive
same,Potency,AS120,inactive
same,Potency,ATS189,inactive
same,Potency,ATS95,inactive
same,Potency,C2A,inactive
same,outcome,CP185,inactive
same,outcome,CP191,inactive
same,Potency,CP192,inactive
same,Potency,CP194,inactive
same,Potency,CP201,inactive
same,Potency,CP211,inactive
same,Potency,CP215,inactive
same,Potency,CP217,inactive
same,Potency,CP237,inactive
Cc1ccc(S(=O)(=O)OCC(=O)Nc2ccc(C(=O)O)c(O)c2)cc1,Z-AUC,[1],1.67 (inactive)
same,Z-AUC,[1]; [4],1.37
same,Z-AUC,[1]; measured here: PEO4 Z-AUC,1.35
same,z-score,[2]; [5],-0.0907
same,z-score,[2]; [6],0.585
same,z-score,[2]; [7],-0.321
COc1ccc(-c2ccc3ncc4c(c3c2)n(-c2ccc(N3CCNCC3)c(C(F)(F)F)c2)c(=O)n4C)cn1,Potency,[1],0.123 µM (active)
same,Z-AUC,[1]; [4],-2.24
same,Z-AUC,[1]; measured here: PEO4 Z-AUC,-2.26
same,Potency,[2]; TFE3-RCC UOK109 viability,1.48 µM (active)
same,z-score,[2]; [5],-2.72
same,z-score,[2]; [6],-3.95
same,z-score,[2]; [7],-3.85
CCN(CCO)CCCOc1ccc2c(Nc3cc(CC(=O)Nc4cccc(F)c4)[nH]n3)ncnc2c1,Z-AUC,[1],-0.614 (inactive)
same,Z-AUC,[1]; [4],-0.629
same,Z-AUC,[1]; measured here: PEO4 Z-AUC,-1.66
same,z-score,[2]; [5],0.018
same,z-score,[2]; [6],0.316
same,z-score,[2]; [7],0.045
